Results: ChEMBL document CHEMBL3988442, “University of Dundee, Small-Polar-MMV Screening Library” (2021)
The whole screen tested about 48,000 compounds, of which about 13,000 (27%) showed an effect of 50% or more. The list shows a part of the results.

The compounds below were run on Wolbachia pipientis (assay: Anti-Wolbachia Cell-Based Screen). Details: 5 µM.
Format: functional
Parameters: scale not given: in the data most compounds retested in dose-response had high values

| SMILES | Percent Effect [%] |
| --- | --- |
| CCN(CC)CCC(=O)N1CCc2c(nc(N(C)C)nc2N(C)C)C1 | -0.6304 |
| NC(=O)c1csc(N2CCCC(c3n[nH]c(=O)n3-c3ccccc3)C2)n1 (stereo unspecified) | -8.892 |
| Cc1nc(C)n(CC2CCCN2Cc2ccccn2)n1 (stereo unspecified) | 5.197 |
| Cc1noc(C)c1CN1CCOC2(CCCN(c3ncccn3)C2)C1.O=C(O)C(F)(F)F (stereo unspecified) | 2.072 |
| CCCOc1ccc(C(=O)N[C@@H]2CCNC[C@H]2O)cc1Cl | 4.821 |
| O=C(NC1CCS(=O)(=O)C1)c1sccc1-c1ccc(F)cc1 (stereo unspecified) | 12.15 |
| Cc1cccc(NC(=O)c2ccc(-n3cncn3)nn2)n1 | -9.734 |
| CS(=O)(=O)c1cccc(C(=O)NCc2nc3cc(F)ccc3[nH]2)c1 | 93.8 |
| Cc1ccc(OCC2CCCN(CC3CCOCC3)C2)cc1 (stereo unspecified) | -21.59 |
| Cc1cc(S(=O)(=O)Nc2onc(C)c2C)c(C)s1 | -1.825 |
| O=C(O)C(F)(F)F.O=C(c1ccccc1)N1C[C@H]2CCC[C@@]2(COCc2ccncc2)C1 | 12.44 |
| CC(C)NC(=O)c1cccc(Oc2ccc3nncn3n2)c1 | 131.1 |
| COCCCC1CCCCN1S(=O)(=O)c1cccc(C#N)c1 (stereo unspecified) | 99.73 |
| CCC[C@@H]1CN(Cc2cc3c(cc2OC)OCCO3)C[C@H]1C(=O)O | -0.5486 |
| Cc1cccc(C)c1Oc1ncccc1CNC(=O)C1COC(=O)N1 (stereo unspecified) | 89.56 |
| CC(C)(C)NC(=O)N1CCC(NC(=O)Cc2cccnc2)CC1 | -14.05 |
| Cc1nc(NC(=O)NCc2cccnc2NCCN(C)C)sc1C | -3.378 |
| Cc1c(Br)cccc1C(=O)NC(C)CN1CCCC1=O (stereo unspecified) | -7.738 |
| O=C(C1CCCC1)N1C[C@@H]2CCN(c3cccnc3)C[C@@H]2C1.O=C(O)C(F)(F)F | -15.19 |
| CC(C)(C)c1ncc(CNCC2CCCn3ccnc32)s1 (stereo unspecified) | -12.55 |
| COc1ccccc1CC1CCN(C(=O)CCN2CCOC2=O)CC1 | -13.03 |
| CC(C)Oc1ccccc1CNC(=O)N1CCC(n2cncn2)CC1 | 15.2 |

| SMILES | Percent Effect [%] |
| --- | --- |
| COCCc1noc(CN2CCCCC2Cn2cccn2)n1 (stereo unspecified) | 100.4 |
| Cn1cnnc1-c1cncc(NCc2ccccc2Br)c1 | 9.077 |
| O=C(c1cncs1)N1CCC(Cc2cnc3[nH]ccc3c2)CC1 | 101.1 |
| Cc1nn(CC(=O)O)c(C)c1NS(=O)(=O)c1cc2ccccc2s1 | 90.4 |
| CCn1cnc(NC(=O)N2CCC(c3ccc(Cl)cc3)C2)n1 (stereo unspecified) | -2.672 |
| Cc1cc(C)c(C(=O)N2CCN(c3ncccc3C#N)CC2)c(=O)[nH]1 | -2.204 |
| Cc1cc(C(C)(O)CNC(=O)C2(C)CCCC2)c(C)o1 (stereo unspecified) | -0.4765 |
| Cc1n[nH]c(C2CN(CC(=O)NCc3ccco3)CCO2)n1 (stereo unspecified) | 14.88 |
| Cc1noc(C)c1CN1CCc2ncc(CN(C)C)n2CC1.O=C(O)C(F)(F)F.O=C(O)C(F)(F)F | -8.609 |
| Cc1ccccc1CS(=O)(=O)c1nnc(C(C)NC(=O)OC(C)(C)C)o1 (stereo unspecified) | 85.24 |
| CC(=O)Nc1ccc(C(=O)N2CCOc3nc(C)ccc32)cc1 | -10.66 |
| CC(c1nc(C2CC2)no1)N1CCN(Cc2noc(C3CC3)n2)CC1 (stereo unspecified) | 103.7 |
| O=S(=O)(NCCn1ccc(-c2ccccn2)n1)C1CC1 | -6.765 |
| COc1ccc(-c2n[nH]cc2CN(C)Cc2nonc2C)c(F)c1 | -4.147 |
| CN(C)C[C@H]1OC[C@@H]2CN(C(=O)NCc3cccc(F)c3)CC[C@@H]21.O=C(O)C(F)(F)F | -10.24 |
| Cc1ncsc1C(=O)NCCSCc1cccs1 | -6.016 |
| O=C(O)C(F)(F)F.O=C(O)C(F)(F)F.c1cc2c(cc1CN1CC[C@H]3[C@H]1CCN3CC1CC1)OCO2 | -18.3 |
| CC(C(=O)NCc1ccc(N2CCCCCC2)nc1)n1cncn1 (stereo unspecified) | 118.8 |
| CCC(O)(CNCc1cc[nH]n1)c1ccc(Br)cc1 (stereo unspecified) | 7.461 |
| CC(C)[C@@H](C)NC(=O)N1CCn2nc(C(=O)NCCN(C)C)cc2C1 | -12.94 |
| CCS(=O)(=O)N1CCC2(CN(C(=O)c3cn(C)cn3)C2)C1 | -4.508 |
| CCCC(O)CN1CC(C)(C)CN(C(=O)c2ccc(SC)cc2)CC1=O (stereo unspecified) | 118.8 |

| SMILES | Percent Effect [%] |
| --- | --- |
| CCc1noc(C(C)N2CCN(CCN3CCCC3=O)CC2)n1 (stereo unspecified) | 113.9 |
| COc1ccccc1OC1(C(=O)O)CCN(c2nccnc2OC)CC1 | -49.7 |
| O=C1CNc2ncnc(Nc3cnn(Cc4ccc(F)cc4)c3)c2N1 | 101.7 |
| N#CCCn1nc(C(F)(F)F)c2c1CCCC2 | 118.8 |
| CC(=O)c1cnc(NCCN2CCCC(c3ccccc3)C2)nc1C (stereo unspecified) | 111.1 |
| O=C(Nc1ccnc(OC2CCOC2)c1)c1ccc(F)cc1Cl (stereo unspecified) | -10.63 |
| CNc1cncc(C2CCCN2Cc2ccccc2OCC(=O)O)n1 (stereo unspecified) | -10.59 |
| Cc1cc(C)n(CC(=O)Nc2cc(-c3ccncc3)[nH]n2)n1 | 0.2765 |
| NC(=O)N1CCCN(C2CCCCc3ccccc32)CC1 (stereo unspecified) | -4.011 |
| Cc1cc(C(=O)N2C[C@@H](CN(C)CCN(C)C)[C@@H](CO)C2)nc(C)n1 | -17.75 |
| COCc1nc(NC(C)c2c(C)n[nH]c2C)c2cnn(C)c2n1 (stereo unspecified) | 8.424 |
| CN(C)[C@H]1C[C@@H](Cc2cc(CO)on2)C1(C)C | 2.334 |
| CCOc1ccc2cc(C(=O)N3CCn4c(CC)nnc4C3)[nH]c2c1 | 104.5 |
| Cc1nc(CNC(C)c2ccc(OCC(=O)NC3CC3)cc2)cs1 (stereo unspecified) | 11.98 |
| CCN1CCN(C(=O)c2ccc3c(c2)NC(=O)CN3)[C@H]2CS(=O)(=O)C[C@H]21 | 7.083 |
| CC1c2ncc(COCc3ccccn3)n2CCN1C1CCCC1.O=C(O)C(F)(F)F.O=C(O)C(F)(F)F (stereo unspecified) | 16.64 |
| Cc1ncoc1C(=O)N1CCCC(C(=O)c2cccc(OC(C)C)c2)C1 (stereo unspecified) | -0.1018 |
| Cn1ncc2c(N3CC(N4CCCCC4)C3)nc(C3CCCC3)nc21 | 6.638 |
| CCC1CN(C(=O)c2[nH]nc(C)c2Br)CCO1 (stereo unspecified) | -57.1 |
| Cc1cccc(C2CCCN(S(=O)(=O)c3cccnc3)C2)n1 (stereo unspecified) | 131.9 |
| O=C(c1cccn1Cc1cccs1)N1CCC(C(=O)N2CCCC2)CC1 | 86.86 |
| O=C(Cc1cnc(-c2c(Cl)cccc2Cl)s1)N1CCOCC1 | 134.1 |

| SMILES | Percent Effect [%] |
| --- | --- |
| CN(Cc1cn2c(n1)CN(C(N)=O)CC2)Cc1ccco1 | 9.855 |
| CC(C)C1CN(C(=O)c2cc(=O)[nH]c(=O)[nH]2)CCCN1CC1CC1 (stereo unspecified) | 26.13 |
| Cc1cc(CN(C)C(=O)NC2CCCN(c3ncccn3)C2)no1 (stereo unspecified) | -2.323 |
| Cc1cccc(OC2CCN(c3ncc(C#N)cc3Cl)CC2)n1 | -14.79 |
| Cc1ccc(C)c(CC(=O)NC2CCS(=O)(=O)CC2)c1 | -1.123 |
| CCN(CC)C(=O)c1ccc(Cl)c(NC(=O)c2cc(C(C)C)on2)c1 | 105.3 |
| CCOc1cc(N2CCN(C(=O)c3ccc(OC)cc3)CC2)nc(C)n1 | 6.189 |
| COc1cccc(-c2nc(CNCCCn3cccn3)cs2)c1 | 28.1 |
| Cc1noc(C)c1CN(C)C(=O)COc1cccc(C#N)c1 | -12.54 |
| CC1CCCN(C(=O)CCc2cccnc2)C1 (stereo unspecified) | -4.583 |
| CC(C)Cc1cc(CNc2nc(-c3cccnc3)nc3c2CNC3)no1 | 13.84 |
| CC(C)=CCC1(CO)CCCN(Cc2nccs2)C1 (stereo unspecified) | 1.266 |
| CCN1CCn2c(C)cnc2C12CCN(C(=O)C(C)C)CC2.O=C(O)C(F)(F)F.O=C(O)C(F)(F)F | 108.7 |
| COc1cc(F)c(-n2cnc(CCNC(C)=O)c2)cc1F | -17.55 |
| Cc1ccc(N2CCCN(C(=O)C3CCCO3)CC2)nn1 (stereo unspecified) | 135.1 |
| CCOc1cc(CNC(=O)c2cc(-c3ccccn3)no2)ccn1 | -5.804 |
| CCN1CCCC1CN(CCN(C)C)S(=O)(=O)c1ccc(C#N)cc1 (stereo unspecified) | 2.143 |
| O=S(=O)(c1cccnc1)N1C[C@@H]2CC[C@H](C1)N(Cc1ccccn1)C2 | 0.4176 |
| COCc1nn(C(C)C)c2c1CCN(Cc1ccc(C)s1)C2.O=C(O)C(F)(F)F | 2.652 |
| Cl.Cn1nc(C2CCCN(Cc3ccc(F)c(F)c3)C2)c2nccnc21 (stereo unspecified) | 94.15 |
| O=S(=O)(NCc1ccccc1Cn1cncn1)C1CCCC1 | 4.456 |
| CCOc1ccc(NC2CCN(CC(F)(F)F)C2=O)cc1C (stereo unspecified) | -0.2214 |

| SMILES | Percent Effect [%] |
| --- | --- |
| CCn1cc(C(=O)NCc2cccnc2N(C)Cc2ccccc2)cn1 | 2.697 |
| CCN1CCOCC2(CCCN(C(=O)c3ccccc3F)C2)C1.O=C(O)C(F)(F)F (stereo unspecified) | 106.1 |
| Cc1csc(CN2CCn3c(COc4cccnc4)cnc3C2C)n1.O=C(O)C(F)(F)F.O=C(O)C(F)(F)F (stereo unspecified) | 106.1 |
| O=C1CC[C@@H](C(=O)N2CCC(Cn3cc(C4CCCCC4)nn3)CC2)N1 | -19.31 |
| Cc1nc(CN2CCN(Cc3nccn3C)CC2)no1 | 1.161 |
| O=C(c1ccoc1)N1CCc2c(COCC3CC3)cncc2C1 | -80.75 |
| Cc1cc(NCc2ccccc2CN2CCCCC2)n2ncnc2n1 | -7.326 |
| CN(C)c1ccc(C(=O)N2CCCC2c2ccc(Cl)cc2)cc1 (stereo unspecified) | 5.929 |
| Cc1n[nH]c(C)c1S(=O)(=O)N(C)Cc1nn(C)c(Cl)c1Cl | 0.7109 |
| CS(=O)(=O)Cc1ccc(Cl)cc1NCc1cccc(F)c1F | -9.935 |
| O=C(CCc1cc2n(n1)CCCN(Cc1ccccc1F)C2)NC1CC1 | 0.7471 |
| O=C(O)c1cc(-c2ccncc2)cc(S(=O)(=O)N2CCSCC2)c1 | -4.815 |
| c1cnc(N2CCc3onc(CN4CCCC4)c3C2)cn1 | 88.59 |
| Cc1cc(-c2cnn(CCNC(=O)Cc3ccccn3)c2C2CC2)on1 | 116.9 |
| O=C(O)c1cccc(C2CCCN(S(=O)(=O)N3CCOCC3)C2)c1 (stereo unspecified) | 13.32 |
| O=C(c1ccc2[nH]ccc2c1)N1CCCSCC1CN1CCCC1 (stereo unspecified) | 105.2 |
| COCc1cccc(C(=O)N2CCCN(C(=O)OCC(C)C)CC2)c1 | 8.994 |
| CN1CC2(CCCN(Cc3ccccc3OCC(=O)O)C2)OC1=O (stereo unspecified) | 0.6132 |
